Test results as given in PubChem BioAssay (NCI).
Compounds without any hit were thinned out: in the full panel of roughly 83,000, 20% have a hit.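 Method: cells in 96-well plates; compound added at one concentration; 48 h incubation; percent growth measured; values under 10 scored active.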 A number with no mark means an inactive call. Calls of active or inactive are those of the source.

Tests used:
Experiment in all cases: NCI-60 one-dose screen, 48 h (100 = growth as untreated, 0 = no growth, -100 = all killed)
Conditions in all cases: 10 µM
[1] = test system: NCI-H23 lung
[2] = test system: NCI-H226 lung
[3] = test system: NCI-H322M lung
[4] = test system: HOP-62 NSCLC
[5] = test system: NCI-H460 lung
[6] = test system: HOP-92 NSCLC
[7] = test system: NCI-H522 lung
[8] = test system: A549/ATCC NSCLC
[9] = test system: 786-0 renal
[10] = test system: COLO 205 colon
[11] = test system: DU-145 prostate
[12] = test system: K-562 leukemia
[13] = test system: MALME-3M melanoma
[14] = test system: MDA-MB-231 breast
[15] = test system: RXF 393 renal
[16] = test system: SF-268 CNS
[17] = test system: SF-295 CNS
[18] = test system: SF-539 CNS
[19] = test system: UACC-257 melanoma
[20] = test system: M14 melanoma

SMILES | growth [1] | growth [2] | growth [3] | growth [4] | growth [5] | growth [6] | growth [7] | growth [8] | growth [9] | growth [10] | growth [11] | growth [12] | growth [13] | growth [14] | growth [15] | growth [16] | growth [17] | growth [18] | growth [19] | growth [20]
COc1cc2c(c(OC)c1OC)C(=O)CC(c1cccc(NC(=O)c3cccc(N)c3)c1)O2 (stereo not given) | 91.1% | 86.7% | 91% | 100% | 79.2% | 74% | 61% | 85.3% | 91.9% | 102% | 83% | 47.5% | 78.8% | 68.3% | 100% | 81.7% | 92.8% | 95.3% | 93.4% | 96.5%
COc1ccccc1[C@H]1C(C(=O)c2ccc(Cl)cc2)C2(N[C@@H]1c1ccccc1)C(=O)Nc1ccc(Cl)cc12 (stereo not given in full) | -1.97% (active) | 4.06% (active) | 32.9% | 26% | 8.58% (active) | 7.15% (active) | -5.89% (active) | 15.8% | 8.8% (active) | -69.7% (active) | 10.5% | 1.21% (active) | -24.8% (active) | 4.86% (active) | -29.4% (active) | 26.3% | 2.46% (active) | -16.6% (active) | 22.4% | 28.4%
C=C1CCC2C3(C)COC(c4cc(F)cc(F)c4)OC3CCC2(C)C1C/C=C1/C(=O)OCC1O (stereo not given) | -39.2% (active) | -20.9% (active) | 24.5% | -64.1% (active) | 13.1% | -52.4% (active) | -79.8% (active) | 4.7% (active) | -90.5% (active) | -68% (active) | -52.9% (active) | 12.7% | -78.8% (active) | -63.7% (active) | -73.7% (active) | 36.7% | -82.7% (active) | -90.9% (active) | -85.4% (active) | -64.6% (active)
COc1cccc2nc(Nc3ccc(F)c(NC(=O)c4ccc(CN5CCN(C)CC5)c(C(F)(F)F)c4)c3)ccc12 | -17.8% (active) | 17% | 32.7% | -36.4% (active) | -68.8% (active) | -22.8% (active) | -60.9% (active) | 18.5% | -66.3% (active) | -78.7% (active) | 6.64% (active) | -70.8% (active) | -91.3% (active) | -37.8% (active) | -27.1% (active) | 22.2% | -84% (active) | -93.6% (active) | -66.5% (active) | -12% (active)
CC1=C2C(=C[C@@](C)(COCOCCCl)[C@@H]2O)C(=O)[C@](C)(O)C12CC2 | -81.7% (active) | -39.2% (active) | -18.2% (active) | -51.1% (active) | -11% (active) | -14.6% (active) | -74.4% (active) | -1.86% (active) | -36.2% (active) | -73.7% (active) | -11.1% (active) | 8.32% (active) | -84.9% (active) | -44.7% (active) | -78.4% (active) | -9.66% (active) | -30.2% (active) | -65% (active) | -30.3% (active) | -16% (active)
CC(=O)Nc1ccc(-n2cnc3cc(-c4ccc(O)cc4)ccc32)cc1F | 49.2% | 9.75% (active) | 52% | 44.4% | 10.5% | 55.1% | -42.7% (active) | 33.8% | 32.4% | -11.4% (active) | 34% | 6.14% (active) | 65.6% | 34.7% | -0.397% (active) | 40.6% | 2.75% (active) | -5.18% (active) | 59.8% | 35.5%
COc1csc(/C=N/NC(=O)c2[nH]c3ccc(Br)cc3c2-c2ccccc2)c1 | 7.1% (active) | 23.1% | 34.7% | 24.9% | -5.74% (active) | 49.2% | -48.5% (active) | 13.7% | 4.83% (active) | -79.9% (active) | 7.13% (active) | 4.06% (active) | 30.9% | 3.77% (active) | 23.3% | 23.5% | -10.2% (active) | -39.8% (active) | 34.8% | 11.5%
O=C(c1ccc(O)cc1)C1[C@H](c2ccc(Br)cc2)[C@@H](c2ccccc2)NC12C(=O)Nc1ccc(Br)cc12 (stereo not given in full) | -54.4% (active) | -34.5% (active) | 10.4% | -36.2% (active) | 6.63% (active) | -21.3% (active) | -41.6% (active) | 13.4% | -5.43% (active) | -85.2% (active) | 9.58% (active) | 3.5% (active) | -49.3% (active) | -67.7% (active) | -62.9% (active) | 10.6% | -22.7% (active) | -17.8% (active) | 49.1% | 14.8%
CN1C(=O)/C(=C/c2nccs2)SC1=S | 80.8% | 87.2% | 83.7% | 111% | 91% | 92.4% | 77.7% | 98.5% | 105% | 119% | 91.2% | 66.8% | 82.1% | 87.5% | 103% | 104% | 93.2% | 95.4% | 85.4% | 87.2%
COc1ccccc1[C@H]1C(C(=O)c2ccc(O)cc2)C2(N[C@@H]1c1ccccc1)C(=O)Nc1ccc(Br)cc12 (stereo not given in full) | 33.8% | 48.1% | 55.3% | 51.3% | 20.2% | 51.8% | -7.87% (active) | 32.6% | 26.9% | -5.4% (active) | 56% | 23.1% | 66.3% | 32.9% | 13.5% | 53.1% | 27.9% | 51.8% | 56.1% | 51.6%
COc1cc(OC(F)(F)F)ccc1C(=O)Nc1sc2c(c1C#N)CCC(=O)C2 | 54.5% | 87.9% | 97.9% | 84.8% | 100% | 95.2% | -36.3% (active) | 93.5% | 97.5% | 97.8% | 103% | 11% | 85% | 66.7% | 22.8% | 96.6% | 60.7% | 8.76% (active) | 98% | 64.4%
Clc1ccc(/C=N/Nc2ncnc3sc4c(c23)CCN(Cc2ccccc2)C4)cc1 | 13.9% | -54.2% (active) | 22.3% | -33.5% (active) | -75.6% (active) | -59.6% (active) | 1.08% (active) | -53.2% (active) | -84.8% (active) | -86.1% (active) | 3.38% (active) | 1.43% (active) | -66.9% (active) | -65.8% (active) | 31.5% | -31.2% (active) | -81.6% (active) | -87.1% (active) | -15.5% (active) | -63.2% (active)
Cc1ccc(/C(N)=N/c2sc(-c3ccccc3)nc2-c2ccccc2)cc1 | 83.1% | 94.3% | 90.2% | 101% | 76.5% | 90.2% | 83% | 80.4% | 76.7% | 91.1% | 89% | 28.5% | 89.2% | 82.5% | 82.7% | 79.2% | 77.6% | 79.7% | 93.9% | 79.6%
O=C1NC(=NC23CC4CC(CC(C4)C2)C3)N/C1=C\c1ccc2ncccc2n1 | -53.7% (active) | -15.6% (active) | -10.2% (active) | -5.42% (active) | -8.97% (active) | -14.6% (active) | -20.6% (active) | 2.65% (active) | 2.78% (active) | -19.3% (active) | 2.14% (active) | 13.6% | -41.3% (active) | -18.5% (active) | -78.1% (active) | -29.8% (active) | -27.5% (active) | -77.7% (active) | -4.23% (active) | 14.5%
O=C(c1ccc(O)cc1)C1[C@H](c2ccccc2Br)[C@@H](c2ccccc2)NC12C(=O)Nc1ccc(Cl)cc12 (stereo not given in full) | -34.8% (active) | -7.3% (active) | 27% | 6.01% (active) | 9.99% (active) | -1.49% (active) | -47.1% (active) | -4.7% (active) | 2.9% (active) | -76.9% (active) | 32.5% | 7.61% (active) | -10.7% (active) | -57.3% (active) | -19.5% (active) | 27.7% | -6.39% (active) | 8.24% (active) | 25% | 28.4%
